14 molecules from PubChem BioAssay (Tox21) can be followed below.

A short description of experiment [1]: qHTS assay to test for compound auto fluorescence at 535 nm (green) in HEK293 cells (AID 720680). For orientation: In qHTS, concentration-response curves come from the screen itself.
Experiment [2] in a line: qHTS assay to test for compound auto fluorescence at 460 nm (blue) in HEK293 cell free culture (AID 720681). In a few lines:
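Test compounds were pinned into cell-free culture medium (DMEM with 10% FBS) and fluorescence was read directly at Ex/Em 405/460 nm. Signals were expressed as fluorescence equivalents of triamterene, with DMSO vehicle as control.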

The nature of experiment [3]: qHTS assay to test for compound auto fluorescence at 535 nm (green) in HEK293 cell free culture (AID 720682). In a few lines: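 Read-out: 485/535 nm fluorescence intensity, calibrated against fluorescein. Medium only (DMEM + 10% FBS, no cells); test compound or DMSO vehicle added by pintool before plate reading.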
Experiment [4] can be described thus: qHTS assay to test for compound auto fluorescence at 590 nm (red) in HEK293 cell free culture (AID 720683). The essentials:
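Tox21 10K library compounds were pinned into cell-free DMEM with 10% FBS and fluorescence was read at excitation 540 nm. Activity is expressed as Rose Bengal sodium equivalency.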

A short description of experiment [5]: qHTS assay to test for compound auto fluorescence at 590 nm (red) in HepG2 cell free culture (AID 720684). The essentials: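 Red fluorescence (540 nm excitation, 590 nm emission) was measured after compound transfer into cell-free MEM supplemented with 10% FBS. Values are equivalencies against Rose Bengal sodium.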
Experiment [6] can be described thus: qHTS assay to test for compound auto fluorescence at 460 nm (blue) in HepG2 cell free culture (AID 720685). The essentials: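 Compound (23 nL) or DMSO pinned into cell-free MEM with 10% FBS; blue fluorescence read at 405/460 nm excitation/emission, expressed as auto-fluorescence equivalency to triamterene.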
The nature of experiment [7]: qHTS assay to test for compound auto fluorescence at 535 nm (green) in HepG2 cell free culture (AID 720686).
Experiment [8] addresses Glucocorticoid receptor (Homo sapiens) (UniProt P04150). Kind of experiment: qHTS assay to identify small molecule agonists of the glucocorticoid receptor (GR) signaling pathway (AID 720691; active means well fitted activation curve with a large enough effect in the signal ratio in the repeat runs, not every such curve was filed as active; the % refers to the signal ratio). In a few lines: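 GR-bla HeLa cells carrying a GRE-driven beta-lactamase reporter, exposed to compounds for 18 h at 37 C. Reporter activation read as fluorescence after 2 h with LiveBLAzer B/G FRET substrate at room temperature.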

For experiment [9] the target is unchanged. Nature of the experiment: qHTS assay to identify small molecule antagonists of the glucocorticoid receptor (GR) signaling pathway (AID 720692; active means well fitted inhibition curve with a large enough effect in the signal ratio in the repeat runs, not every such curve was filed as active; the % refers to the signal ratio). The essentials: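 GR-bla HeLa cells carrying a GRE-driven beta-lactamase reporter received compound after 4 h plating, then dexamethasone (5 nM final). After 18 h at 37C, the FRET substrate was loaded for 2 h at room temperature and fluorescence read.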

The nature of experiment [10]: qHTS assay for identifying genotoxic compounds that show differential cytotoxicity against isogenic chicken DT40 cell lines with known DNA damage response pathways - wild type cell line (AID 743012). Further: nearly all actives have a fitted effect of over 60% in size. Further: potency means the concentration at half of the fitted maximal effect. In a few lines:
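Wild-type DT40 cells (300/well) exposed to compounds for 40 hours at 37 C/5% CO2. Viability read by CellTiter-Glo luminescence after 30 min at room temperature.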

The nature of experiment [11]: qHTS assay for identifying genotoxic compounds that show differential cytotoxicity against isogenic chicken DT40 cell lines with known DNA damage response pathways - Rev3 mutant cell line (AID 743014). Further: nearly all actives have a fitted effect of over 55% in size. Further: potency means the concentration at half of the fitted maximal effect.
Experiment [12] in a line: qHTS assay to identify small molecule antagonists of the androgen receptor (AR) signaling pathway - cell viability counter screen (AID 743033; further: nearly all actives have a fitted effect of over 45% in size).
A short description of experiment [13]: qHTS assay to identify small molecule antagonists of the glucocorticoid receptor (GR) signaling pathway - cell viability counter screen (AID 720693). Further: nearly all actives have a fitted effect of over 55% in size.
Experiment [14] in a line: qHTS assay for identifying genotoxic compounds that show differential cytotoxicity against isogenic chicken DT40 cell lines with known DNA damage response pathways - Rad54/Ku70 mutant cell line (AID 743015). Further: nearly all actives have a fitted effect of over 60% in size. Further: potency means the concentration at half of the fitted maximal effect.
The target of experiment [15] is Androgen receptor (Homo sapiens) (UniProt P10275). Nature of the experiment: qHTS assay to identify small molecule agonists of the androgen receptor (AR) signaling pathway (AID 743036; active means well fitted activation curve with a large enough effect in the signal ratio in the repeat runs, with a control signal flat, not every such curve was filed as active; the % refers to the signal ratio). In a few lines:
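HEK293 cells stably carrying a UAS-driven beta-lactamase reporter (GeneBLAzer AR-UAS-bla-GripTite) were plated at 2,000 cells/well, rested 4 h at 37C, then exposed to compounds in DMSO for 16 h. LiveBLAzer B/G FRET substrate was added for 2 h at room temperature; fluorescence read.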

The target is the same in experiment [16]. Kind of experiment: qHTS assay to identify small molecule agonists of the androgen receptor (AR) signaling pathway using the MDA cell line (AID 743040; further: nearly all actives have a fitted effect of over 20% in size). In a few lines: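 MDA-kb2 breast carcinoma cells stably carrying an MMTV-driven luciferase reporter (AR- and GR-responsive) were seeded and held 5 h at 37C, 0% CO2, then exposed to compounds in DMSO for 16 h. Luminescence was read 30 min after ONE-Glo addition.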

Experiment [17] in a line: qHTS assay to identify small molecule antagonists of the androgen receptor (AR) signaling pathway using the MDA cell line - cell viability counter screen (AID 743041; further: nearly all actives have a fitted effect of over 45% in size). The essentials:
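MDA-kb2 AR-luc human breast carcinoma cells (MMTV-luciferase, AR/GR responsive) were treated with compounds plus R1881 agonist for 16 h at 37 °C. Viability was read as CellTiter-Fluor fluorescence in the same wells as the reporter assay.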

Experiment [18] addresses Androgen receptor (Homo sapiens) (UniProt P10275). Kind of experiment: qHTS assay to identify small molecule antagonists of the androgen receptor (AR) signaling pathway using the MDA cell line (AID 743042; further: nearly all actives have a fitted effect of over 55% in size). In a few lines:
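MDA-kb2 cells (human breast carcinoma, stably carrying an MMTV-luciferase reporter responsive to AR and GR) were plated at 3,000 cells/well and preincubated 5 hr at 37C, then given compound plus R1881 agonist for 16 h. ONE-Glo luminescence was read.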

Experiment [19] shares this target. Nature of the experiment: qHTS assay to identify small molecule antagonists of the androgen receptor (AR) signaling pathway (AID 743035; active means well fitted inhibition curve with a large enough effect in the signal ratio in the repeat runs, not every such curve was filed as active; the % refers to the signal ratio). In a few lines: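 HEK293 cells stably carrying UAS-beta-lactamase reporter, 2,000/well, given compounds plus R1881 agonist and incubated 16 h at 37C. LiveBLAzer B/G FRET substrate then added for 2 h at room temperature before fluorescence reading.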

Values without a mark were called inactive. Results filed as inconclusive are left out. Active and inactive are the calls of the source. Unless noted, the call rests on the fitted dose curve; in most records, active means well fitted curve in the direction sought with a large enough effect in the repeat runs; inconclusive means weak or mixed curves; inactive means no such curve, though single readings can be large; an effect the other way counts as inactive or inconclusive.

Chain of Glucocorticoid receptor (Homo sapiens) (P04150 whole entry, looked up): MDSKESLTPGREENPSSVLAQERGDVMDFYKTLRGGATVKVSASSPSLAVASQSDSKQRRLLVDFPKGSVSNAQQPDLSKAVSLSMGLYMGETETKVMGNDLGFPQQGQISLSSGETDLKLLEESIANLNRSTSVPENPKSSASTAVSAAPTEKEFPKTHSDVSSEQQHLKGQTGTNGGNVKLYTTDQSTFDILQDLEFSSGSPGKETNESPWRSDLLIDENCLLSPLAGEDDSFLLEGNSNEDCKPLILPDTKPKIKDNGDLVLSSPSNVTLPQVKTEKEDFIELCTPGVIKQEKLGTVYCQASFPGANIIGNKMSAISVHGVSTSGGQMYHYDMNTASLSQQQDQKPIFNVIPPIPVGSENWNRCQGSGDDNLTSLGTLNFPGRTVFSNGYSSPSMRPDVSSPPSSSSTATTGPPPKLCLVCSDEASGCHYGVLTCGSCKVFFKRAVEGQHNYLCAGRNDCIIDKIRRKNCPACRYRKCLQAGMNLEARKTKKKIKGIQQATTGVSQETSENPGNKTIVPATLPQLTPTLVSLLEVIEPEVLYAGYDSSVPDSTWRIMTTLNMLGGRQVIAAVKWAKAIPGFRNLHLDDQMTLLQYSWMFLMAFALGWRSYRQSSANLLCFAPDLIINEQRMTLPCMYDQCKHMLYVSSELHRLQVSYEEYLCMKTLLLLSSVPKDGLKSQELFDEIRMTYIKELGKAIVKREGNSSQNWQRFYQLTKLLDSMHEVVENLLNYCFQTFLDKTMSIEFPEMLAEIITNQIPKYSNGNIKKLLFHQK
Chain of Androgen receptor (Homo sapiens) (P10275 whole entry, looked up): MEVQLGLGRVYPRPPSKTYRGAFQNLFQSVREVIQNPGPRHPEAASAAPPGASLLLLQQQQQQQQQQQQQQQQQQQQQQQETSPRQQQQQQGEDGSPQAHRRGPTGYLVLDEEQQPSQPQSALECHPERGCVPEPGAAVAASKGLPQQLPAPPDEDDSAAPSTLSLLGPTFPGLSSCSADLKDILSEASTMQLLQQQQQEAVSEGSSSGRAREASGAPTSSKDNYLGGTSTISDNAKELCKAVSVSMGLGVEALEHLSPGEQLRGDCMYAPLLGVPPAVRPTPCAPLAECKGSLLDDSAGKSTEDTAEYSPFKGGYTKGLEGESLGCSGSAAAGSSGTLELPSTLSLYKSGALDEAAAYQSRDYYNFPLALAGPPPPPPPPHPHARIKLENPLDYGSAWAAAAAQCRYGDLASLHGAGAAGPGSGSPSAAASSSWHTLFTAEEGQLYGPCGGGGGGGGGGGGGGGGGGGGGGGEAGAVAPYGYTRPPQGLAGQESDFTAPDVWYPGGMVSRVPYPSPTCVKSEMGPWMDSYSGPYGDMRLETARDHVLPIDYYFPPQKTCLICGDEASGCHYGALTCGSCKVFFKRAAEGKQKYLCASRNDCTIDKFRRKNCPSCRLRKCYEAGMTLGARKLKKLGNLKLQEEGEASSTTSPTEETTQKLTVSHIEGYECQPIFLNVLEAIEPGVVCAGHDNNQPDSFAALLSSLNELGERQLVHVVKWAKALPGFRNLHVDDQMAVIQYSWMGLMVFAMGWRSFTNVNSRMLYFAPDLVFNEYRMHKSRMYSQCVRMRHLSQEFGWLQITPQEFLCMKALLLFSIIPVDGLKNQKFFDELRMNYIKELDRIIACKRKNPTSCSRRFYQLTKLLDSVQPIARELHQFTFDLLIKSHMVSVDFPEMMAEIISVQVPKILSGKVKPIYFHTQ

As for `C[C@H](CCC(=O)O)[C@H]1CC[C@H]2[C@@H]3C(=O)C[C@@H]4CC(=O)CC[C@]4(C)[C@H]3CC(=O)[C@]12C`, the result in [1], in [2], in [3], in experiment [4], in [5] and in experiment [6] was inactive. In addition, the molecule was called inactive in experiment [7] and in [9]. The Potency result in experiment [8], in experiment [10], in [11] and in experiment [12] was “inactive” in each case.

For the molecule `CCCCCCCCSCC`, the outcome in experiment [1], in experiment [2], in [3], in experiment [4], in [5] and in experiment [6] was inactive. Besides, the molecule was called inactive in experiment [7] and in [13]. The Potency result in experiment [8], in experiment [11], in experiment [14] and in experiment [12] was “inactive” each time.

As to `CC(CO)c1ccccc1` (stereo not given), the result in experiment [1], in experiment [2], in experiment [3], in [4], in experiment [5] and in experiment [6] was inactive. Also, the result in [7], in [15] and in experiment [16] was inactive. For the same molecule, the Potency entry in experiment [10], in experiment [11], in experiment [12], in [17] and in experiment [18] was “inactive” each time.

Take `O=C(O)Cc1ccc(Cl)cc1Cl`: the result in experiment [1], in experiment [2], in experiment [3], in experiment [4], in experiment [5] and in experiment [6] was inactive. For the same molecule, the molecule was called inactive in experiment [7], in experiment [9], in experiment [13] and in experiment [16]. Also, the Potency was 61.1 µM (active) in [10] and 27.3 µM (active) in [11]. The Potency result in experiment [12], in experiment [19] and in experiment [18] was “inactive” throughout.

In the case of `CCCC/C=C\CCCCCCCCCC=O`, the call in experiment [1], in [2], in experiment [3], in [4], in experiment [5] and in [6] was inactive. The result in experiment [7] and in experiment [13] was inactive. The Potency entry in experiment [11], in [12] and in experiment [17] was “inactive” throughout.

As to `Nc1nnc(-c2cccc(Cl)c2Cl)c(N)n1`, the molecule was classed as inactive in experiment [1], in experiment [2], in experiment [3], in experiment [4], in experiment [5] and in experiment [6]. Moreover, the call in experiment [7] was inactive. Besides, the Potency result in [10], in experiment [11], in experiment [12] and in experiment [17] was “inactive” throughout.

Take `N#Cc1ccc(C(=O)O)cc1`: the molecule was called inactive in experiment [1], in experiment [2], in experiment [3], in experiment [4], in experiment [5] and in experiment [6]. Also, the result in [7], in experiment [15] and in experiment [16] was inactive. The values for the Potency in experiment [11] and in experiment [14] were 30.6 µM (active) and 61.1 µM (active), respectively. Moreover, the Potency entry in experiment [12], in experiment [19], in [17] and in experiment [18] was “inactive” in each case.

For the molecule `OC[C@H](Cc1cccc(O)c1)[C@H](CO)Cc1cccc(O)c1`, the call in experiment [1], in experiment [2], in experiment [3], in experiment [4], in [5] and in [6] was inactive. The call in experiment [7], in experiment [9] and in experiment [13] was inactive. The Potency result in experiment [8], in [12] and in experiment [17] was “inactive” each time.

With `NCCN1CCOCC1`, the result in experiment [1], in experiment [2], in experiment [3], in [4], in [5] and in experiment [6] was inactive. Moreover, the molecule was classed as inactive in experiment [7], in [9] and in experiment [13]. The Potency result in experiment [8], in [10], in experiment [14], in [12] and in [17] was “inactive” each time.

With `C=Cc1ccccn1`, the result in experiment [1], in experiment [2], in experiment [3], in experiment [4], in experiment [5] and in experiment [6] was inactive. Moreover, the molecule was called inactive in [7] and in experiment [9]. Moreover, the Potency result in experiment [8], in experiment [10], in experiment [11], in experiment [12] and in [17] was “inactive” throughout.

For the molecule `CC(C)(C)c1n[nH]c(=S)n(N)c1=O`, the call in experiment [1], in [2], in experiment [3], in experiment [4], in [5] and in experiment [6] was inactive. The outcome in [7], in [9] and in experiment [13] was inactive. In addition, the Potency result in experiment [8], in experiment [11], in [12] and in [17] was “inactive” throughout.

On to `O=C(CS(=O)Cc1ccco1)NC/C=C\COc1cc(CN2CCCCC2)ccn1` (stereo not given), for which the call in experiment [1], in experiment [2], in [3], in experiment [4], in experiment [5] and in [6] was inactive. In addition, the result in [7], in [9] and in experiment [13] was inactive. In addition, the Potency result in experiment [8], in experiment [10], in [11], in [14], in [12] and in [17] was “inactive” each time.

As to `O=C1c2cccc3c2[C@H](CCC3)CN1[C@@H]1CN2CCC1CC2`, the call in experiment [1], in experiment [2], in [3], in experiment [4], in experiment [5] and in experiment [6] was inactive. Also, the molecule was classed as inactive in [7] and in experiment [9]. In addition, in [8], the Potency entry was “inactive”. Besides, the Potency was 11.9 µM (active) in experiment [10] and 23.7 µM (active) in experiment [14].

Turning to `Nc1ncnc(Nc2ccccc2)n1`, the molecule was called inactive in experiment [1], in experiment [2], in [3], in experiment [4], in [5] and in [6]. Further, the result in experiment [7] was inactive. Further, the Potency result in experiment [8], in [10], in experiment [11], in experiment [14] and in experiment [12] was “inactive” in each case.
